# Compound activity (PubChem BioAssay)
# GALK inh: qHTS Assay for Inhibitors of Human Galactokinase (GALK): NCGC Sytravon Library Screen; 44,000 tested, under 10 active; AID 1347072, 2019; P51570; Potency, µM (doses to about 57.5 µM), without a hit: at the highest dose activity, negative = inhibition, actives largely listed as inhibitors; recombinant GALK, Kinase-Glo ATP luminescence, 1 h;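 also: plate controls were full GALK reaction for no effect and reaction lacking GALK for full effect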
#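 Compounds were pinned into ATP buffer, then GALK-galactose mix was added (final 5 nM enzyme, 35 uM ATP, 100 uM galactose, pH 8.0). After 1 h at room temperature, Kinase-Glo Plus was added and luminescence read.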
# NTMT1 inhibitor: Primary qHTS for Inhibitors of N-terminal methyltransferase 1 (NTMT1): MTaseGlo Assay; N-terminal Xaa-Pro-Lys N-methyltransferase 1 (Homo sapiens), Q9BV86; NTMT1 MTase-Glo SAH luminescence, purified enzyme; actives 2.5% (n = 59,000); Potency, µM (highest dose often 114 µM), inactives show at the top dose activity change, negative = inhibition, actives largely listed as inhibitors;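 also: potency is read from the fitted curve at half-maximal effect; plate controls were DMSO vehicle for no effect and no enzyme for full effect; nearly all actives have a fitted effect of over 65% in size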
# GALC G270D up: A Novel Cell-Based Assay to Identify Small Molecules for B -Galactocerebrosidase; P54803; 145M-Twi-hGALC-G270D cells (Twitcher mouse brain line with human GALC G270D), HMU-beta-Gal fluorescence, 48 h; Potency, µM (doses to about 57.5 µM), hits mostly activators; actives 0.1% (n = 45,000); also: potency is read from the fitted curve at half-maximal effect; 0% is about no effect; nearly all actives have a fitted effect of over 65% in size
#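 Live 145M-Twi cells (Twitcher mouse brain-derived, GALC-null) stably expressing human GALC-G270D, with a wild-type GALC line, were compound-treated. Residual GALC activity was then read as fluorescence from 0.1 mM final HMU-β-gal at pH 5.2; higher signal means activation.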
# B2AR arrestin ag: qHTS assay of beta-arrestin-biased ligands of beta2-adrenergic receptor: NCGC Sytravon Library Screen; 44,000 tested, under 10 active; Potency, µM (top dose mostly 46.1 µM), actives largely listed as activators; Beta-2 adrenergic receptor (Homo sapiens), P07550; HTLA Tango cells, beta-arrestin recruitment, luciferase luminescence, 18 h;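 also: potency is read from the fitted curve at half-maximal effect; 0% = DMSO and full agonism = EC100 isoproterenol or metaproterenol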
#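 Tango cells expressing recombinant beta2-AR and beta-arrestin were treated with compounds (up to 46 microM titration) in DMEM with 1% FBS for 18 hr at 37 degrees C. Beta-arrestin recruitment drove tTA-dependent luciferase, read by luminescence; curves were fitted and classed.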
# DRV1 agonist: qHTS for Agonists of Human Resolvin D1 Receptor DRV1 | Probable G-protein coupled receptor 32 (Homo sapiens), O75388 | actives 2.5% (n = 48,000) | activation, % at 76.9 µM | AID 1346428, 2018 | CHO-K1 GPR32 beta-arrestin PathHunter luminescence, 90 min; zero percent set by DMSO-only wells;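 active = activation of at least 60% and not above a set upper limit, about 1 call in 100 departs from these limits; inconclusive = activation of 40% to 60%, or above that upper limit; inactive = activation under 40%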; also: 0% is about no effect
#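 Agonism was scored as beta-arrestin recruitment to ProLink-fused GPR32 in stably transfected CHO-K1 cells, giving a chemiluminescent beta-Gal signal; compounds were incubated 90 min at 37 °C.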
# PTAP-TSG101 blk: qHTS Validation Assay for Inhibitors of HIV-1 Budding by Blocking the Interaction of PTAP/TSG101: Sytravon Library Screen | AID 1347069, 2019 | 44,000 tested, under 10 active | Tumor susceptibility gene 101 protein (Homo sapiens), Q99816 | Potency, µM (top dose mostly 115 µM), actives largely listed as inhibitors | Fluorescence polarization, FITC-PTAP peptide/Tsg101, 20 min; also: potency is read from the fitted curve at half-maximal effect; 0% is about no effect
#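 The Tsg101 binding domain, at 10 uM final, is mixed with compound and a FITC peptide bearing the PTAP motif (50 nM final). After 20 min at r.t., polarization is measured; actives defined by CRC class, efficacy cut-off 60% inhibition.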
# Sfp qHTS opt: qHTS Assay for Inhibitos of Bacillus subtilis Sfp phosphopantetheinyl transferase (PPTase): Chemistry Optimization Followup; shares compounds with NTMT1 inhibitor; actives 78% (n = 230); Potency, µM (highest dose often 114 µM), for the others: at the highest dose activity change, negative = inhibition, usual class: inhibitors; purified Sfp PPTase enzyme activity, qHTS
# Bsub HM489 growth: qHTS for Inhibitos of Bacillus subtilis Sfp phosphopantetheinyl transferase (PPTase): Chemistry Optimization Followup in B. Subtilis HM489; shares compounds with NTMT1 inhibitor; Potency, µM (titrated, usually from 114 µM), inactives show at the top dose activity change, negative = inhibition, hits mostly inhibitors; actives 50% (n = 220); B. subtilis HM489 (acpS-) growth, BacTiter-Glo, 5 h; AID 540353, 2011
# Sfp gel opt: Gel-Based Assay for Inhibitos of Bacillus subtilis Sfp phosphopantetheinyl transferase (PPTase): Chemistry Optimization Followup; shares compounds with NTMT1 inhibitor; actives 54% (n = 220); purified Sfp PPTase, gel-based product detection; Potency, µM (titrated, usually from 250 µM), without a hit: at the top dose activity change, negative = inhibition, most hits filed as inhibitors; AID 540355, 2011
# Sfp inh SAR2: qHTS Assay for Inhibitors of Bacillus subtilis Sfp phosphopantetheinyl transferase (PPTase): SAR Round 2 | shares compounds with NTMT1 inhibitor | purified Sfp enzyme, PPTase activity, qHTS | Potency, µM (series often up to 57.1 µM), without a hit: top-dose activity change, negative = inhibition, actives largely listed as inhibitors | actives 87% (n = 230)
# HSD17B4 counter: Extended Characterization of HPGD Inhibitors: Counterscreen Against HSD17b4; purified HSD17B4, estradiol/NAD+, NADH fluorescence; AID 743187, 2013; actives 10% (n = 230); shares compounds with NTMT1 inhibitor; Potency, µM (top dose mostly 57.1 µM), for the others: at the top dose activity change, negative = inhibition, usual class: inhibitors
# Target sequence (P51659 whole entry, looked up): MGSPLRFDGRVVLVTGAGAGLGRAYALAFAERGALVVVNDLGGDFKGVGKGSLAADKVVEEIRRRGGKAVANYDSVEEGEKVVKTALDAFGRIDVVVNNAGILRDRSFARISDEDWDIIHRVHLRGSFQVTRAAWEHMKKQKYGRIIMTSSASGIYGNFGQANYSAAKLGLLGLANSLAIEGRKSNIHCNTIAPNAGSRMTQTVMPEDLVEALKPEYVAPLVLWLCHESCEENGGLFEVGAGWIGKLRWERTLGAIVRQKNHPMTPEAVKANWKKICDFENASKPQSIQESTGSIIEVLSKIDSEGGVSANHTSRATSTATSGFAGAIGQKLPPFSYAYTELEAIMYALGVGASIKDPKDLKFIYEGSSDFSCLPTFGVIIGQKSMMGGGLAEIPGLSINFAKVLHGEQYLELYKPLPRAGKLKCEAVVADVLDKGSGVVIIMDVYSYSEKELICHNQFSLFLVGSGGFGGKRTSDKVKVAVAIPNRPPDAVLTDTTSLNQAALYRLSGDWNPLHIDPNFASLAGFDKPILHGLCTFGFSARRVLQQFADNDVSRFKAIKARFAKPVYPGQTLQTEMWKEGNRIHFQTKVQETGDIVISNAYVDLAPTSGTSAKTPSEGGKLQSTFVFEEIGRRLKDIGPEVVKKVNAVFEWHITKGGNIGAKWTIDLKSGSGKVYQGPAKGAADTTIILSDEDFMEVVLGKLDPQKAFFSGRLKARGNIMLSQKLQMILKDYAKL
# ALDH1A1 inh: Extended Characterization of HPGD Inhibitors: Counterscreen Against ALDH1A1; shares compounds with NTMT1 inhibitor; recombinant ALDH1A1, NADH fluorescence, propionaldehyde/NAD+; Potency, µM (titrated, usually from 57.1 µM), for inactives: top-dose activity change, negative = inhibition, usual class: inhibitors; actives 93% (n = 230); AID 743195, 2013
# NNMT inh: Counterscreen qHTS for Inhibitors of N-terminal methyltransferase 1 (NTMT1): NNMT MTaseGlo assay | shares compounds with NTMT1 inhibitor | NNMT MTase-Glo luminescence, SAH detection | Potency, µM (series often up to 57.1 µM), for inactives: at the top dose activity, negative = inhibition, usual class: inhibitors | actives 10% (n = 120)
# The depositor's hits bear a star; i = inactive; ? = inconclusive; nt = no result given; ! = not active in a repeat; [ ] = remark or other dose. Only some compounds are listed: those with a hit (about 3.6% of all), similar ones and a draw of the others. Unless noted, calls follow the shape of the dose curve; as a rule, active = well fitted curve in the direction sought with a large enough effect; inconclusive = small, poorly fitted or top-dose-only effect, or another doubt; inactive = no such curve, though single readings can be large; an effect the other way counts as inactive or inconclusive.
SMILES,GALK inh,NTMT1 inhibitor,GALC G270D up,B2AR arrestin ag,DRV1 agonist,PTAP-TSG101 blk,Sfp qHTS opt,Bsub HM489 growth,Sfp gel opt,Sfp inh SAR2,HSD17B4 counter,ALDH1A1 inh,others
Cc1cc(C)nc(NC(=S)N2CCN(c3nc4ccccc4s3)CC2)c1,nt,?,nt,nt,nt,nt,0.373µM*,?,10µM*,0.91µM*,-14.6%,8.57µM*,
Cc1cc(C)nc(NC(=S)N2CCN(Cc3cccc4ccccc34)CC2)c1,nt,?,nt,nt,nt,nt,4.69µM*,?,10µM*,8.13µM*,-10.8%,21.5µM*,
CCOc1ccc(NC(=O)NCCCN2CCN(c3ccc(OC)cc3)CC2)cc1,3.2%,-9.3%,i,i,-2.7,i,nt,nt,nt,nt,nt,nt,
Cc1cc(C)nc(NC(=S)N2CCN(c3nccc4ccccc34)CC2)c1,nt,?,nt,nt,nt,nt,2.64µM*,?,-63.1%,9.13µM*,-22.8%,9.61µM*,
CN(Cc1ccccc1)C(=O)C1CCN(Cc2cccc3ccccc23)CC1,nt,-2.8%,nt,nt,nt,nt,nt,nt,nt,nt,nt,nt,
Cc1cccc(NC(=O)c2ccc(-c3ccccc3)s2)c1,-0.9%,-11.3%,i,i,-9.4,i,nt,nt,nt,nt,nt,nt,
Cc1cc(C)nc(NC(=S)N2CCN(c3cccc(S(C)(=O)=O)c3)CC2)c1,nt,?,nt,nt,nt,nt,4.69µM*,15.2%,15.8µM*,2.89µM*,-25.1%,15.2µM*,
COc1cc(N2CCC(O)CC2)ccc1Nc1nc(Nc2ccccc2S(=O)(=O)C(C)C)c2[nH]cnc2n1,nt,1.4%[57.5 µM],nt,nt,nt,nt,nt,nt,nt,nt,nt,nt,NNMT inh=?
O=C(Nc1ccccc1)c1ccc(Nc2nnc(-c3ccc(O)cc3)c3ccccc23)cc1,nt,6.9%[57.5 µM],nt,nt,nt,nt,nt,nt,nt,nt,nt,nt,NNMT inh=?
C#Cc1cccc(Nc2ncnc3cc(OC)c(OCCCCCCC(=O)NO)cc23)c1,nt,12.6µM*,nt,nt,nt,nt,nt,nt,nt,nt,nt,nt,NNMT inh=?
CC(C)C(=O)OC[C@H]1O[C@@H](n2ccc(N)nc2=O)[C@](C)(F)[C@@H]1OC(=O)C(C)C,nt,2.5%,nt,nt,nt,nt,nt,nt,nt,nt,nt,nt,
CC(C)(C)c1ccc(-c2nc3ccccc3[nH]2)cc1,nt,10µM*,nt,nt,nt,nt,nt,nt,nt,nt,nt,nt,NNMT inh=?
O=C(Cc1c(F)cccc1F)Nc1cc(OCc2ccc(Cl)cc2)ccn1,nt,1.1%[57.5 µM],nt,nt,nt,nt,nt,nt,nt,nt,nt,nt,NNMT inh=?
COc1ccc(OC)c(NC(=O)Cn2ccn(-c3ccc(OC)c(OC)c3)c(=O)c2=O)c1,2.0%,-7.6%,i,i,7.4,i,nt,nt,nt,nt,nt,nt,
Cc1cc(C)nc(NC(=S)N2CCN(c3nncs3)CC2)c1,nt,-25.0%[57.5 µM],nt,nt,nt,nt,13.2µM*,?,31.6µM*,2.29µM*,0.5%,21.5µM*,
O=C(NC/C=C/CN1CCN(c2cccc(Cl)c2Cl)CC1)c1ccc(-c2ccccn2)cc1,nt,-0.3%[57.5 µM],nt,nt,nt,nt,nt,nt,nt,nt,nt,nt,
